We go through 8 compounds from PubChem BioAssay (NCI).

The nature of the assay: NCI Yeast Anticancer Drug Screen. Data for the mlh1 strain (AID 171).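 Further: 0% = growth of vehicle-treated control cultures of the same strain.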 The following applies: S. cerevisiae mlh1 strain growth inhibition, hits give high values. On the procedure:
Growth inhibition of yeast strains with defined genetic alterations is measured as a screen for potential anti-cancer activity. Selected strains with alterations in DNA damage repair or cell cycle control were exposed to compounds and growth inhibition was measured relative to vehicle treated controls. The strain used in this assay is mlh1

Molecules are shown by their SMILES. Compounds without any hit were thinned out: in the full panel of roughly 79,000, 15% have a hit. Values without a mark were called inactive. Activity calls are given as the source filed them. No stated cut-off is given here; in the data, active means growth inhibition above about 70%; inactive means the rest.

Regarding `c1ccc(C2=NNC3c4ccccc4-c4ccccc4N3C2)cc1` (stereo not given), the growth inhibition is, setting by setting: (at 1.2 µM) -1%; (at 3.7 µM) 9%; (at 11.0 µM) 2%; (at 33.0 µM) 19%; (at 100.0 µM) 58%.

Take `COc1cc(C(C)(C)C)cc(OC)c1C(O)(c1c(OC)cc(C(C)(C)C)cc1OC)c1c(OC)cc(C(C)(C)C)cc1OC`: the growth inhibition (at 1.2 µM) is -19%; the growth inhibition (at 3.7 µM) is -12%; the growth inhibition (at 11.0 µM) is 89% (active); the growth inhibition (at 33.0 µM) is 94% (active); the growth inhibition (at 100.0 µM) was 88% (active).

For the compound `Cc1ccc(Nc2n[nH]c(=S)s2)cc1C`, the growth inhibition by setting is: (at 1.2 µM) -34%; (at 3.7 µM) -21%; (at 11.0 µM) -15%; (at 33.0 µM) 28%; (at 100.0 µM) 83% (active).

In the case of `Cc1c(N=Nc2ccc(Cl)cc2)c(C)n(C2OC(CO)C(O)C(O)C2O)c(=S)c1C#N` (stereo not given), the growth inhibition by setting is: (at 1.2 µM) 2%; (at 3.7 µM) 1%; (at 11.0 µM) 8%; (at 33.0 µM) 45%; (at 100.0 µM) 90% (active).

In the case of `O=C(CCC(=O)c1ccc(O)cc1)Oc1ccc(O)cc1`, the growth inhibition (at 1.2 µM) is 3%; the growth inhibition (at 3.7 µM) is 0%; the growth inhibition (at 11.0 µM) is 2%; the growth inhibition (at 33.0 µM) is 1%; the growth inhibition (at 100.0 µM) was 4%.

On to `CN(Cc1cccc2ccccc12)Cc1cccc2ccccc12`, for which the growth inhibition (at 1.2 µM) is 4%; the growth inhibition (at 3.7 µM) was 2%; the growth inhibition (at 11.0 µM) was -2%; the growth inhibition (at 33.0 µM) was -10%; the growth inhibition (at 100.0 µM) was 13%.

As to `O=C(/C(=C/c1ccccc1)CBr)c1ccccc1`, the growth inhibition (at 1.2 µM) was 3%; the growth inhibition (at 3.7 µM) is 11%; the growth inhibition (at 11.0 µM) was 67%; the growth inhibition (at 33.0 µM) is 97% (active); the growth inhibition (at 100.0 µM) was 99% (active).

As for `C[n+]1c(-c2ccc(NC(=O)c3ccc(C(=O)Nc4ccc(-c5cn6ccccc6[n+]5C)cc4)cc3)cc2)cn2ccccc21`, the growth inhibition (at 1.2 µM) is 2%; the growth inhibition (at 3.7 µM) was 1%; the growth inhibition (at 11.0 µM) was 23%; the growth inhibition (at 33.0 µM) was 89% (active); the growth inhibition (at 100.0 µM) was 94% (active).
